# Test results taken from PubChem BioAssay (NCATS).
# Inconclusive results are not listed. A call without a number means that no potency is given here. A number with no mark means an inactive call. Calls of active or inactive are those of the source. Calls follow the shape of the dose curve; as a rule, active = well fitted curve in the direction sought with a large enough effect; inconclusive = small, poorly fitted or top-dose-only effect, or another doubt; inactive = no such curve, though single readings can be large; an effect the other way counts as inactive or inconclusive.
# Assays:
# MCC-13 = test: qHTS assay to identify novel small-molecules to repurpose for Merkel cell carcinoma treatment (AID 1296009); settings: MCC and control cell lines, CellTiter-Glo viability, 72 h; series mostly up to 46 µM; also: nearly all actives have a fitted effect of over 60% in size; also: potency is read from the fitted curve at half-maximal effect
# Outline: (§1)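 CellTiter-Glo luminescence after 72 hr compound exposure at 37 degree celsius gave cell viability. Libraries NPC and MIPE were run as 8- and 11-point dose responses; RLUs normalized to DMSO (negative) and no-cell (cytotoxicity) controls.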
# MCC-26 = test: as above; settings: MCC and control cell lines, CellTiter-Glo viability, 72 h; series mostly up to 46 µM
# Outline: as §1
# MKL-1 = test: as above; settings: MCC and control cell lines, CellTiter-Glo viability, 72 h; series mostly up to 46 µM
# Outline: as §1
# MKL-2 = test: as above; settings: MCC and control cell lines, CellTiter-Glo viability, 72 h; series mostly up to 46 µM
# Outline: as §1
# UISO = test: as above; settings: MCC and control cell lines, CellTiter-Glo viability, 72 h; series mostly up to 46 µM
# Outline: as §1
# WaGa = test: as above; settings: MCC and control cell lines, CellTiter-Glo viability, 72 h; series mostly up to 46 µM
# Outline: as §1
# NIH3T3 = test: as above; settings: MCC and control cell lines, CellTiter-Glo viability, 72 h; series mostly up to 44.8 µM
# Outline: as §1
# C33A = test: Primary qHTS to identify gynecologic anti-cancer compounds using libraries of approved drugs and bioactive compounds (AID 1345084); settings: Gynecologic cancer cell panel viability, ATPlite luminescence, 48 h; series mostly up to 57.5 µM; also: nearly all actives have a fitted effect of over 55% in size
# Outline: (§2)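 48 h compound exposure at 37 C, 5% CO2; five-point qHTS. ATPlite luminescence readout of cell ATP.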
# CASKI = test: as above; settings: Gynecologic cancer cell panel viability, ATPlite luminescence, 48 h; series mostly up to 57.5 µM
# Outline: as §2
# Es-2 = test: as above; settings: Gynecologic cancer cell panel viability, ATPlite luminescence, 48 h; series mostly up to 57.5 µM
# Outline: as §2
# HeLa = test: as above; settings: Gynecologic cancer cell panel viability, ATPlite luminescence, 48 h; series mostly up to 57.5 µM
# Outline: as §2
# Hek293T = test: as above; settings: Gynecologic cancer cell panel viability, ATPlite luminescence, 48 h, control line for the selectivity index; series mostly up to 57.5 µM
# Outline: as §2
# JEG-3 = test: as above; settings: Gynecologic cancer cell panel viability, ATPlite luminescence, 48 h; series mostly up to 57.5 µM
# Outline: as §2
# OV90 = test: as above; settings: Gynecologic cancer cell panel viability, ATPlite luminescence, 48 h; series mostly up to 57.5 µM
# Outline: as §2
# PA-1 = test: as above; settings: Gynecologic cancer cell panel viability, ATPlite luminescence, 48 h; series mostly up to 57.5 µM
# Outline: as §2
# Tov-21-G = test: as above; settings: Gynecologic cancer cell panel viability, ATPlite luminescence, 48 h; series mostly up to 57.5 µM
# Outline: as §2
# Tov112D = test: as above; settings: Gynecologic cancer cell panel viability, ATPlite luminescence, 48 h; series mostly up to 57.5 µM
# Outline: as §2
# [1] = Drug repurposing screens with cells derived from glioblastoma tumor samples (AID 1345199); settings: GBM patient neurospheres viability, ATP luminescence, 48 h; also: nearly all actives have a fitted effect of over 40% in size
# Outline: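 Primary testing used CD133+ neurospheres from four GBM patients, seven concentrations, 48 h exposure and ATP-based viability; confirmation added three slower-growing patient lines.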
# CAOV3 = test: Primary qHTS to identify gynecologic anti-cancer compounds using libraries of approved drugs and bioactive compounds (AID 1345084); settings: Gynecologic cancer cell panel viability, ATPlite luminescence, 48 h; series mostly up to 57.5 µM; also: nearly all actives have a fitted effect of over 55% in size
# Outline: as §2
smiles,measurement,setting,value
CC(C)CN(C[C@H](O)[C@H](Cc1ccccc1)NC(=O)O[C@H]1CCOC1)S(=O)(=O)c1ccc(N)cc1,Potency,MCC-13,inactive
same,Potency,MCC-26,inactive
same,Potency,MKL-1,inactive
same,Potency,MKL-2,inactive
same,Potency,UISO,inactive
same,Potency,WaGa,inactive
C=CC[N+]1([C@H]2C[C@H]3[C@@H]4CC[C@H]5C[C@H](O)[C@@H](N6CCOCC6)C[C@]5(C)[C@@H]4CC[C@]3(C)[C@H]2OC(C)=O)CCCC1,Potency,MCC-13,inactive
same,Potency,MCC-26,inactive
same,Potency,MKL-1,inactive
same,Potency,MKL-2,inactive
same,Potency,UISO,inactive
same,Potency,WaGa,inactive
CC(C)[C@H](O)C(=O)N[C@@H](C)C(=O)N[C@@H]1C(=O)N(C)CCc2ccccc21,Potency,MCC-13,inactive
same,Potency,MCC-26,inactive
same,Potency,MKL-1,inactive
same,Potency,MKL-2,inactive
same,Potency,UISO,inactive
same,Potency,WaGa,inactive
CC(C)c1onc(-c2c(Cl)cccc2Cl)c1COc1ccc(C=Cc2cccc(C(=O)O)c2)c(Cl)c1,Potency,MCC-13,inactive
same,Potency,MCC-26,inactive
same,Potency,MKL-1,inactive
same,Potency,MKL-2,inactive
same,Potency,UISO,inactive
same,Potency,WaGa,inactive
O=C(O)C1=NC(C(=O)O)CC(C=CN2c3cc(O)c(OC4OC(CO)C(O)C(O)C4O)cc3CC2C(=O)O)=C1 (stereo not given),Potency,MCC-13,inactive
same,Potency,MCC-26,inactive
same,Potency,MKL-1,inactive
same,Potency,MKL-2,inactive
same,Potency,UISO,inactive
same,Potency,WaGa,inactive
COC(=O)N1CCN(Cc2cccc(NC(=O)Nc3ccc(C)nc3)c2F)CC1,Potency,MCC-13,inactive
same,Potency,MCC-26,inactive
same,Potency,MKL-1,inactive
same,Potency,MKL-2,inactive
same,Potency,NIH3T3,inactive
same,Potency,UISO,inactive
same,Potency,WaGa,inactive
same,Potency,C33A,inactive
same,Potency,CASKI,inactive
same,Potency,Es-2,inactive
same,Potency,HeLa,inactive
same,Potency,Hek293T,inactive
same,Potency,JEG-3,inactive
same,Potency,OV90,inactive
same,Potency,PA-1,inactive
same,Potency,Tov-21-G,inactive
same,Potency,Tov112D,inactive
C[C@H](CCC(=O)O)[C@H]1CC[C@H]2[C@H]3[C@@H](CC[C@]12C)[C@@]1(C)CC[C@@H](O)C[C@H]1C[C@@H]3O,Potency,MCC-13,inactive
same,Potency,MCC-26,inactive
same,Potency,MKL-1,inactive
same,Potency,MKL-2,inactive
same,Potency,UISO,inactive
COc1cc(F)c(C(C)C)cc1-c1ccc(C(F)(F)F)cc1CN1C(=O)O[C@H](c2cc(C(F)(F)F)cc(C(F)(F)F)c2)[C@@H]1C,Potency,MCC-13,inactive
same,Potency,MCC-26,inactive
same,Potency,MKL-1,inactive
same,Potency,MKL-2,inactive
same,Potency,UISO,inactive
same,Potency,WaGa,inactive
COc1ccc2ccc(=O)oc2c1CC=C(C)C,Potency,MCC-13,inactive
same,Potency,MCC-26,inactive
same,Potency,MKL-1,10.5 µM (active)
same,Potency,MKL-2,11.8 µM (active)
same,Potency,UISO,inactive
same,Potency,WaGa,5.26 µM (active)
CN(C)c1ccccc1CN1CCCN(Cc2ccccc2N(C)C)C1c1ccncc1,Potency,MCC-13,inactive
same,Potency,MCC-26,inactive
same,Potency,MKL-1,inactive
same,Potency,MKL-2,inactive
same,Potency,UISO,inactive
same,Potency,WaGa,inactive
O=c1cc(-c2ccc(O)c(O)c2)oc2cc(O)cc(O)c12,Potency,MCC-13,inactive
same,Potency,MCC-26,inactive
same,Potency,MKL-1,inactive
same,Potency,MKL-2,inactive
same,Potency,UISO,inactive
N#CC(=C1Nc2ccccc2S1)c1ccnc(OCc2ccc(CN3CCOCC3)cc2)n1,Potency,MCC-13,inactive
same,Potency,MCC-26,inactive
same,Potency,MKL-1,0.118 µM (active)
same,Potency,MKL-2,0.132 µM (active)
same,Potency,UISO,1.48 µM (active)
same,Potency,WaGa,0.132 µM (active)
CC1(C)OC2CC3C4CC(F)C5=CC(=O)C=CC5(C)C4C(O)CC3(C)[C@]2(C(=O)CO)O1 (stereo not given in full),Potency,MCC-13,inactive
same,Potency,MCC-26,inactive
same,Potency,MKL-1,inactive
same,Potency,MKL-2,inactive
same,Potency,UISO,inactive
same,Potency,WaGa,inactive
CC(C)C[C@@H](N)[C@H](O)C(=O)N[C@H](C(=O)N[C@H](C(=O)N[C@@H](CC(=O)O)C(=O)O)C(C)C)C(C)C,Potency,MCC-13,inactive
same,Potency,MCC-26,inactive
same,Potency,MKL-1,inactive
same,Potency,MKL-2,inactive
same,Potency,UISO,inactive
same,Potency,WaGa,inactive
CO[C@H]1C=CO[C@@]2(C)Oc3c(C)c(O)c4c(O)c(c(C=NN5CCN(C)CC5)c(O)c4c3C2=O)NC(=O)C(C)=CC=C[C@H](C)[C@H](O)[C@@H](C)[C@@H](O)[C@@H](C)[C@H](OC(C)=O)[C@H]1C,"activity change, negative = cytotoxicity",MCC-13,-0.156% [at 9.22 µM]
same,"activity change, negative = cytotoxicity",MCC-26,-1.4% [at 9.22 µM]
same,"activity change, negative = cytotoxicity",MKL-1,-4.29% [at 9.22 µM]
same,"activity change, negative = cytotoxicity",MKL-2,-21.3% [at 9.22 µM]
same,"activity change, negative = cytotoxicity",UISO,4.05% [at 9.22 µM]
same,"activity change, negative = cytotoxicity",WaGa,-1.76% [at 9.22 µM]
CCC=CC[C@H]1C(=O)CC[C@@H]1CC(=O)OC,Potency,MCC-13,inactive
same,Potency,MCC-26,inactive
same,Potency,MKL-1,inactive
same,Potency,MKL-2,inactive
same,Potency,UISO,inactive
same,Potency,WaGa,inactive
COc1cc2ncn(-c3cc(OCc4ccccc4S(C)(=O)=O)c(C#N)s3)c2cc1OC,Potency,MCC-13,inactive
same,Potency,MCC-26,inactive
same,Potency,MKL-1,inactive
same,Potency,MKL-2,inactive
same,Potency,UISO,inactive
same,Potency,WaGa,inactive
COc1cc2c(cc1OC)[C@@H]1Cc3ccc(OC)c(OC)c3CN1CC2,Potency,MCC-13,inactive
same,Potency,MCC-26,inactive
same,Potency,MKL-1,inactive
same,Potency,MKL-2,18.7 µM (active)
same,Potency,UISO,inactive
COc1ccc(C=CC(=O)Nc2ccccc2C(=O)O)cc1OC,Potency,MCC-13,inactive
same,Potency,MCC-26,inactive
same,Potency,MKL-1,inactive
same,Potency,MKL-2,inactive
same,Potency,UISO,inactive
same,Potency,WaGa,inactive
CCCCC(C=O)NC(=O)C(CC(C)C)NC(=O)OCc1ccccc1 (stereo not given),Potency,MCC-13,inactive
same,Potency,MCC-26,inactive
same,Potency,MKL-1,inactive
same,Potency,MKL-2,inactive
same,Potency,UISO,inactive
same,Potency,WaGa,inactive
COc1cc(N2CCN(C)CC2)ccc1Nc1nc(N)c(C(=O)c2c(Cl)cccc2Cl)s1,Potency,MCC-13,inactive
same,Potency,MCC-26,inactive
same,Potency,MKL-1,inactive
same,Potency,MKL-2,inactive
same,Potency,UISO,inactive
same,Potency,WaGa,inactive
CN1CCN2c3ncccc3Cc3ccccc3C2C1 (stereo not given),Potency,MCC-13,inactive
same,Potency,MCC-26,inactive
same,Potency,MKL-1,inactive
same,Potency,MKL-2,inactive
same,Potency,NIH3T3,inactive
same,Potency,UISO,inactive
same,Potency,WaGa,inactive
same,"activity, negative = cell killing","[1]; at 45.9 µM (top of the series), tumour line B",-0.787%
same,"activity, negative = cell killing","[1]; at 45.9 µM (top of the series), tumour line D",-14.6%
same,"activity, negative = cell killing","[1]; at 46.1 µM (top of the series), tumour line C",14.4%
CCN1CCN(c2ccc(Nc3cc(N(C)C(=O)Nc4c(Cl)c(OC)cc(OC)c4Cl)ncn3)cc2)CC1,Potency,MCC-13,inactive
same,Potency,MCC-26,inactive
same,Potency,MKL-1,inactive
same,Potency,MKL-2,inactive
same,Potency,NIH3T3,inactive
same,Potency,WaGa,inactive
same,Potency,C33A,inactive
same,Potency,CAOV3,inactive
same,Potency,CASKI,inactive
same,Potency,Es-2,inactive
same,Potency,Hek293T,inactive
same,Potency,JEG-3,inactive
same,Potency,OV90,inactive
same,Potency,PA-1,inactive
same,Potency,Tov112D,inactive
CC(C)c1c(C(=O)Nc2ccccc2)c(-c2ccccc2)c(-c2ccc(F)cc2)n1CC[C@H](O)C[C@@H](O)CC(=O)O,Potency,MCC-13,inactive
same,Potency,MCC-26,inactive
same,Potency,MKL-1,18.7 µM (active)
same,Potency,MKL-2,10.5 µM (active)
same,Potency,UISO,14.8 µM (active)
same,Potency,WaGa,23.5 µM (active)
Cc1ccc(S(=O)(=O)Nc2nc3ccccc3nc2Nc2ccc3nsnc3c2)cc1,Potency,MCC-13,inactive
same,Potency,MCC-26,inactive
same,Potency,MKL-1,1.82 µM (active)
same,Potency,MKL-2,inactive
same,Potency,UISO,5.12 µM (active)
